Source: ChEMBL document CHEMBL4513216, “Probing the Open Global Health Chemical Diversity Library for Multistage-Active Starting Points for Next-Generation Antimalarials” (ACS Infect Dis, 2020)
In all, about 69,000 compounds went through this assay and about 8,600 (12%) showed an effect of 50% or more. The list comes from a sample in which strong results are over-represented; it also holds similar structures and randomly drawn compounds.

The molecules below were run on Plasmodium berghei (assay: Screen against P. berghei liver stage (PbLuc), transformed with Luciferase, at 10uM). Conditions: tested at 10 uM.
Assay type: functional, HepG2
CCNC(=O)N1CCC(Cc2cccc(C(N)=O)c2)C1 (configuration not stated) showed an INHIBITION of 10.7%.
In the case of CN(Cc1cccnc1)[C@@H]1CN(C(=O)c2ccco2)[C@@H]2CCCO[C@H]12, the INHIBITION is reported as 3.17%.
For Cc1ccoc1C(=O)N1CCn2cc(CN3CCCC3)nc2C1, the INHIBITION was 28.7%.
CC(C)C(C(=O)N1CCN(Cc2cscn2)CC1)n1cncn1 (configuration not stated) was tested, and the INHIBITION was -7.71%.
For CN1CCCCCC1C(=O)N1CCN(c2ccccc2C#N)CC1 (configuration not stated), the INHIBITION was 62.4%.
In the case of CN(Cc1ccno1)C(=O)c1cccc(CC2CCNCC2)c1, the INHIBITION is reported as 70.4%.
CS(=O)(=O)N[C@@H]1CN(Cc2ccc3ccccc3c2)C[C@H]1O was tested, and the INHIBITION was -6.88%.
O=C(NCCN1CCCCCC1=O)c1ccc(=O)[nH]n1 gave an INHIBITION of 33.7%.
With CC(=O)NCC(=O)N1CCC2(CC1)CN(c1cccnc1)C(=O)CO2 the INHIBITION was 17.1%.
Cc1ncc2c(n1)CN(CCOCC(F)(F)F)CC2 gave an INHIBITION of 26.6%.
In the case of Cn1ncc(NC(=O)Cn2ccc(-c3ccc(F)cc3)n2)n1, the INHIBITION is reported as 52.2%.
CC(NCc1ccccn1)c1cc2c(cc1Br)OCCO2 (configuration not stated) showed an INHIBITION of 47.4%.
With CCC(=O)N1CCC(NCc2cc(C(F)(F)F)ccc2Cl)C1 (configuration not stated) the INHIBITION was 42.6%.
Molecule CC(C)N1CCC(NC(=O)c2cn(-c3ccc(F)cc3)nn2)C1 (configuration not stated) has an INHIBITION of 23.7%.
Work on CCN1CCC(N2CCN(c3cc(-c4nc(C)no4)ccn3)CC2)CC1 yielded an INHIBITION of 33.8%.
O=C1CCCN1CC1CN(C(=O)N2CCOCC2)Cc2nccn2C1 (configuration not stated) showed an INHIBITION of 34.4%.
In the case of CCS(=O)(=O)N1CCC(n2nc(-c3cc(C)oc3C)ccc2=O)CC1, the INHIBITION is reported as 21.1%.
CCn1cc(NC(=O)NCC(O)COc2ccccc2)cn1 (configuration not stated) was tested, and the INHIBITION was 60.5%.
O=C1CCC(=O)c2oc3ccc(Cl)cc3c2N1 gave an INHIBITION of 34.2%.
In the case of Cc1ncsc1C(=O)NCCNC(=O)c1cccs1, the INHIBITION is reported as 10.2%.
Work on COC(=O)CCNC(=O)c1nnn(-c2ccc(C)cc2)c1C1CC1 yielded an INHIBITION of 49.8%.
For CCCN1CCC(NCc2cccc(CN3CCOC(C)C3)c2)CC1 (configuration not stated), the INHIBITION was 21.1%.
CC(=O)N1CCN(CCOc2ccc(F)cc2)CC(C(N)=O)C1 (configuration not stated) was tested, and the INHIBITION was 12.3%.
Cc1cc(C2CCCN2Cc2cccc(C(=O)Nc3nccs3)c2)no1 (configuration not stated) showed an INHIBITION of -30.7%.
Molecule CC(=O)NC[C@H]1COCc2nc3c(C)cccc3n21 has an INHIBITION of 46.4%.
In the case of CCCc1nnc(N2C[C@@H](C)[C@@](C)(O)C2)s1, the INHIBITION is reported as 9.96%.
CCn1ncc2[nH]c(-c3ccc(OC)c(COC)c3)nc21 gave an INHIBITION of -45.8%.
CCn1cc2c(n1)C(COC)CN(c1ccc(C)nn1)C2 (configuration not stated) gave an INHIBITION of 36.2%.
c1cnc(N2CCN(CCn3ccnc3-c3c[nH]cn3)CC2)nc1 was tested, and the INHIBITION was 14.5%.
O=C(c1cccnc1)N1C[C@H]2CC[C@@H](C1)N(Cc1ccc(F)cc1Cl)C2 gave an INHIBITION of -30%.
CCn1c(C)cc(C(=O)N2CCCC(n3ccnc3C)C2)c1C (configuration not stated) was tested, and the INHIBITION was -11.3%.
CCOCCC(=O)N1CCCC(c2cc(C(F)(F)F)[nH]n2)C1 (configuration not stated) was tested, and the INHIBITION was 7.97%.
Molecule Cc1nc2n(n1)CC(Nc1ccnc(-c3ccccc3)n1)CC2 (configuration not stated) has an INHIBITION of -5.1%.
Molecule NC(=O)N1CCc2cc(C(=O)O)c(-c3ccsc3)nc2CC1 has an INHIBITION of 74.8%.
Work on CCC(C)C(=O)Nc1ccc2oc(=O)n(CCN(C)C)c2c1 (configuration not stated) yielded an INHIBITION of 56%.
NCCn1cc(C(=O)N2CCNC(=O)C2c2cccc(F)c2)nn1 (configuration not stated) was tested, and the INHIBITION was -13.8%.
COc1cc(C2CC(=O)Nc3c2cnn3C)ccc1O (configuration not stated) was tested, and the INHIBITION was 10.9%.
With CCN(CC)CC(=O)N(C)C(c1cccc(F)c1)c1ccccn1 (configuration not stated) the INHIBITION was -4.16%.
O=C(C1=CCCC1)N1C[C@H]2CCC[C@@]2(COCc2ccncc2)C1 showed an INHIBITION of 47.9%.
For CCc1ccc(CN(C/C=C/c2ccccc2)CCOC)nc1, the INHIBITION was 52.9%.
With OCc1cn(Cc2cccc(C(F)(F)F)c2)nn1 the INHIBITION was -5.1%.
For COc1cccc(CNCc2nnc3n2CC(C(F)(F)F)CC3)c1 (configuration not stated), the INHIBITION was 45.1%.
With Cc1nc2cc(-c3nccn3C)nn2c(N2CCC(O)CC2)c1C the INHIBITION was 12.3%.
For O=C(c1ccco1)N1Cc2cnn(CC3CC3)c2C(COCC2CC2)C1 (configuration not stated), the INHIBITION was 50.4%.
For Cn1cnnc1C1CCCN(C(=O)COCc2ccccc2)C1 (configuration not stated), the INHIBITION was 45.7%.
Molecule CNC(=O)c1c(C)cccc1NCc1nnc(C2CC2)o1 has an INHIBITION of 24.3%.
Molecule O=C(Nc1cccc(N2CCOCC2)c1)N[C@H](CO)c1ccccc1 has an INHIBITION of 51.8%.
Cn1ncc(N2CCC(CNC(=O)[C@@H](N)c3ccccc3)CC2)cc1=O gave an INHIBITION of -12.4%.
Molecule Cc1noc(C(C)C)c1C(=O)NCc1cccc(N(C)C)c1 has an INHIBITION of 6.14%.
CCCC1CCCN(Cc2csc(-c3ncccn3)n2)CC1 (configuration not stated) was tested, and the INHIBITION was 91.7%.
Molecule Cc1nnnn1CCC(=O)N1CCC2(CCC(=O)N(CC3CC3)C2)CC1 has an INHIBITION of 8.38%.
O=C1CC2(CCN(c3nncs3)C2)CN1c1ccc2c(c1)OCCO2 (configuration not stated) was tested, and the INHIBITION was -7.29%.
For COc1cc(-c2n[nH]c(CN)n2)cc(OC)c1OC, the INHIBITION was -9.21%.
Cc1cc(Oc2ccccc2F)nc(C2CCCCN2)n1 (configuration not stated) was tested, and the INHIBITION was 10.9%.
Molecule O=C(NCCN1CCCCCC1)c1coc(COc2ccc(F)cc2)n1 has an INHIBITION of 7.15%.
O=C(c1ccco1)N1CCCC2(CN(Cc3ccoc3)CCO2)C1 (configuration not stated) showed an INHIBITION of -8.25%.
Cc1nccn1CCCN1CCCC(c2ccccc2)C1 (configuration not stated) was tested, and the INHIBITION was 49.4%.
Work on COc1c(C)cnc(CNCC(C)C)c1C yielded an INHIBITION of 11.95%.
With c1ccc(OC2COC3(CCN(CC4CC4)CC3)C2)nc1 (configuration not stated) the INHIBITION was 53.2%.
Work on Cc1[nH]n(C)c2nc(=O)cc(C(F)(F)C(F)(F)F)c1-2 yielded an INHIBITION of 76.3%.
c1cc(CN2CCOC[C@H]2c2nc(-c3ccncc3)c[nH]2)ccn1 gave an INHIBITION of -7.59%.
In the case of COc1ccccc1OCC(=O)NS(=O)(=O)c1ccc(C)s1, the INHIBITION is reported as 25.1%.
In the case of Cc1ccc(N2CCCC(NCc3ccc(Cl)o3)C2)nn1 (configuration not stated), the INHIBITION is reported as -12.1%.
For Cc1noc(C)c1CCC(=O)N1CCCN(CC(N)=O)CC1, the INHIBITION was 37.95%.
Work on Cc1nn(C)c2cnn(Cc3ccc(C(=O)NC4CC4)o3)c12 yielded an INHIBITION of 16.8%.
CCn1cnnc1CNC(=O)N1CCN(Cc2ccco2)CC1 was tested, and the INHIBITION was -2.19%.
Work on COCCC(=O)N1CCC2(CCN(Cc3cccc(F)c3)CC2)C1 yielded an INHIBITION of 49.7%.
In the case of CC(=O)N1CCN(Cc2ccc(OCc3nccn3C)cc2)CC1, the INHIBITION is reported as 1.78%.
For CC(=O)N1CCCC1c1cc(N2CCN(CC(C)(C)C)CC2)cc(C)n1 (configuration not stated), the INHIBITION was 51.5%.
NC(=O)c1ccc(N2CCCCC2)c(NC(=O)c2cncc(Br)c2)c1 showed an INHIBITION of 46.8%.
With O=C(c1ccc[nH]1)N1CC[C@@H](OCC2CC2)[C@@H]1Cc1cccnc1 the INHIBITION was -68.6%.
CCCc1nnc(N(C)CC2CCN(CC(C)C)C2)o1 (configuration not stated) was tested, and the INHIBITION was -62.4%.
With O=C(c1ccc2ccccc2n1)N1CCC2(CCN2c2ncccn2)C1 (configuration not stated) the INHIBITION was -47%.
For Cc1cccc(CN2C[C@@H]3C[C@H](C(=O)NCc4cccnc4)[C@H](C2)O3)c1, the INHIBITION was 21.6%.
CCC(=O)N1CCCC1c1csc(Nc2cnccn2)n1 (configuration not stated) gave an INHIBITION of -4.82%.
In the case of COc1cccc(CNC(=O)c2cccnc2N)c1, the INHIBITION is reported as 0.207%.
CC(C)(C)c1nccc(N2CCCCC2CNS(C)(=O)=O)n1 (configuration not stated) was tested, and the INHIBITION was 16.6%.
Cc1cccc(CN2C[C@@H]3OCCN(CC(=O)N(C)C)[C@@H]3C2)c1 showed an INHIBITION of 39.4%.
Work on O=C1CCC2(CCN(c3cccc(C(F)(F)F)n3)CC2)CN1CCO yielded an INHIBITION of 47.9%.
Work on c1ccc(C[C@H]2CN(Cc3nccs3)CC[C@H]2OCC2CC2)cc1 yielded an INHIBITION of 50%.
With CNC(=O)c1ccc(C2CN(C(=O)COC)CCO2)nc1 (configuration not stated) the INHIBITION was -26.8%.
O=C1CC2(CCCC2)CC(=O)N1Cc1ncccn1 showed an INHIBITION of 29.4%.
CS(=O)(=O)c1cnc(N2CCCC2)nc1C1CCN(C(=O)C2CC2)CC1 was tested, and the INHIBITION was -15.7%.
For COCC(=O)N1CCC2(CC1)CN(c1ccccn1)CCO2, the INHIBITION was 62.5%.
NC1CCN(C(=O)c2cnc(Cc3c(Cl)cccc3Cl)nc2O)C1 (configuration not stated) gave an INHIBITION of 51.3%.
In the case of Cc1ccc2oc([C@H]3CCN(Cc4ccccc4)C3)nc2c1, the INHIBITION is reported as 22.3%.
CC(C#N)CSc1ccccc1NCC(=O)Nc1ccc(F)cc1 (configuration not stated) gave an INHIBITION of 11.1%.
Cc1nnc([C@@H]2CC[C@@H]3[C@@H](CCN3C3CCC3)O2)o1 was tested, and the INHIBITION was 23.3%.
Work on O=C(N[C@@H]1CN(c2ncccn2)C[C@@H]2CCCO[C@@H]21)c1cnccn1 yielded an INHIBITION of 20.2%.
Molecule CC(=O)N1CCCCC[C@@H]2[C@@H]1[C@H](c1cccc(F)c1)CN2CCC(N)=O has an INHIBITION of 32.95%.
In the case of Cc1cc(C)n(C2CCN(c3ncnc4c3CCC4)C2)n1 (configuration not stated), the INHIBITION is reported as 36.1%.
CNc1ccnc(N2C[C@@H](C)[C@](O)(C3CC3)C2)n1 was tested, and the INHIBITION was 39.9%.
CCn1ccc(NC(=O)CCc2c(C)noc2C)n1 was tested, and the INHIBITION was 38.7%.
COc1ccc(C)cc1-n1cnnc1C1CCOCC1 was tested, and the INHIBITION was 13.5%.
Cc1ccc(NC(=O)Nc2c[nH]c(=O)[nH]c2=O)c(C)c1 was tested, and the INHIBITION was 50.8%.
CCCN(Cc1nnnn1C1CC1)CC1COc2ccccc2O1 (configuration not stated) showed an INHIBITION of -16.6%.
In the case of O=C1N(CC2CC2)CCC12CCN(c1ncccn1)CC2, the INHIBITION is reported as -2.6%.
For Cc1ccnc(NCCNC(=O)C2CC3(CCNCC3)CN2C)c1 (configuration not stated), the INHIBITION was -17.9%.
Cc1noc(C)c1C(=O)N(C)C(C)c1ccncc1 (configuration not stated) showed an INHIBITION of 17.5%.
CCC(C)(NCC(=O)Nc1nc(C)cs1)c1nc(C)cs1 (configuration not stated) showed an INHIBITION of 12.2%.
C=C(C)CSc1nnc(CCNC(=O)OC(C)(C)C)o1 showed an INHIBITION of -0.532%.
In the case of O=C(CSC1=NS(=O)(=O)c2cc(F)ccc2N1)Nc1cccc(Cl)c1, the INHIBITION is reported as 16.6%.
For CCc1[nH]c2c(CNc3cnccn3)cc(F)cc2c1C, the INHIBITION was 56.3%.
CCN1CCN(C2CCN(Cc3noc(C)n3)CC2)C1=O showed an INHIBITION of 51.2%.
With COCCN1CCC(Nc2c(F)cc(C#N)cc2F)CC1 the INHIBITION was -3.58%.
CCN(CC)S(=O)(=O)N1CCCC(c2ncc3c(n2)CCN(C)C3)C1 (configuration not stated) was tested, and the INHIBITION was 43.25%.
For N[C@H]1CN(C(=O)CCc2ccccn2)C[C@@H]1c1ccccc1, the INHIBITION was 37.6%.
